Results reported in PubChem BioAssay (NCATS).
Records with an inconclusive call do not appear. Active and inactive are the calls of the source. Calls come from the whole dose curve; tested in HEK293 reporter line.

Key:
[1] = qHTS for Inhibitors of the Functional Ribonucleoprotein Complex (vRNP) of Lassa (LASV) Arenavirus: LASV Primary Screen - GLuc reporter signal (AID 1347082); settings: LASV minigenome vRNP, Gaussia luciferase reporter; series mostly up to 57.5 µM; note: nearly all actives have a fitted effect of over 60% in size
[2] = qHTS for Inhibitors of the Functional Ribonucleoprotein Complex (vRNP) of Lassa (LASV) Arenavirus: Viability assay - alamar blue signal for LASV Primary Screen (AID 1347083); settings: cell viability, alamar blue fluorescence (LASV minigenome counter-screen); series mostly up to 57.5 µM; note: nearly all actives have a fitted effect of over 80% in size
[3] = qHTS for Inhibitors of the Functional Ribonucleoprotein Complex (vRNP) of Lymphocytic Choriomeningitis Arenaviruses (LCMV): Viability assay - alamar blue signal for LCMV Primary Screen (AID 1347085); settings: alamar blue viability counter-screen, LCMV vRNP screen cells; series mostly up to 57.5 µM; note: nearly all actives have a fitted effect of over 80% in size
% is set by controls: 0 for no effect and ±100 for the full control effect.

O=C(CCN1CCN(CCO)CC1)N1c2ccccc2Sc2ccc(C(F)(F)F)cc21
inactive: Potency [1] | Potency [2] | Potency [3]

CCCCCCCCCCCCCCCCCCOCC(O)CO (centres undefined)
inactive: Potency [1] | Potency [2] | Potency [3]

COc1cc(C(=O)NCCCCCC(=O)O)cc(OC)c1OC
inactive: Potency [1] | Potency [2] | Potency [3]

C=CCNc1nc(NCC=C)nc(N2CCN(C(c3ccc(F)cc3)c3ccc(F)cc3)CC2)n1
inactive: Potency [1] | Potency [2] | Potency [3]

O=C(O)CCC(=O)OC[C@@H](NC(=O)C(Cl)Cl)[C@H](O)c1ccc([N+](=O)[O-])cc1
inactive: Potency [1] | Potency [2] | Potency [3]

CN(C)CCN(Cc1ccccc1)c1ccccn1
inactive: Potency [1] | Potency [2] | Potency [3]

CCN(CC)CCNC(C(=O)OCCC(C)C)c1ccccc1 (centres undefined)
inactive: Potency [1] | Potency [2] | Potency [3]

CCNC(=O)NCCCOc1cccc(CN2CCCCC2)c1
inactive: Potency [1] | Potency [2] | Potency [3]

CCN(CC)CC(=O)Nc1c(C)cccc1C
inactive: Potency [1] | Potency [2] | Potency [3]

O=C1O[C@H]([C@@H](O)CO)C(O)=C1O
inactive: Potency [1] | Potency [2] | Potency [3]

Cc1c(N(C)C)c(=O)n(-c2ccccc2)n1C
inactive: Potency [1] | Potency [2] | Potency [3]

CC(C(O)c1ccc(O)cc1)N1CCC(Cc2ccccc2)CC1 (centres undefined)
inactive: Potency [1] | Potency [2] | Potency [3]

CN(C)CCCO[C@@H]1[C@H]2OC(C)(C)O[C@H]2O[C@@H]1C(O)CO (some centres undefined)
inactive: Potency [1] | Potency [2] | Potency [3]

C[C@]12CCC(=O)C=C1C=C[C@@H]1[C@@H]2CC[C@@]2(C)[C@H]1CC[C@@]21CCC(=O)O1
inactive: Potency [1] | Potency [2] | Potency [3]

CC(C)OC(=O)C(C(=O)OC(C)C)=C1SC=CS1
inactive: Potency [1] | Potency [2] | Potency [3]

C=CCc1cc(OC)c(O)c(C(=O)NCCO)c1
inactive: Potency [1] | Potency [2] | Potency [3]

N/C(=N\N=C\c1ccc(Cl)cc1)N/N=C/c1ccc(Cl)cc1
inactive: Potency [1] | Potency [2] | Potency [3]

Cc1cccc(C)c1NC(=O)CN1CCCC1
inactive: Potency [1] | Potency [2] | Potency [3]

CN1CCN(c2c(F)cc3c(=O)c(C(=O)O)cn(CCF)c3c2F)CC1
inactive: Potency [1] | Potency [2] | Potency [3]

Cc1cccc(C)c1NC(=O)C(C)N (centres undefined)
inactive: Potency [1] | Potency [2] | Potency [3]

Oc1c(I)cc(Cl)c2cccnc12
inactive: Potency [1] | Potency [2] | Potency [3]

COc1nc(C)nc(Cl)c1NC1=NCCN1
inactive: Potency [1] | Potency [2] | Potency [3]

Nc1c2c(nc3c1CCC3)CCCC2
inactive: Potency [1] | Potency [2] | Potency [3]

CN(C)CCCN1c2ccccc2Sc2ccc(C(F)(F)F)cc21
inactive: Potency [1] | Potency [2] | Potency [3]

C=CCOc1cc(Cl)ccc1C(=O)NCCN(CC)CC
inactive: Potency [1] | Potency [2] | Potency [3]

CCOc1c(N2CCOCC2)cnn(C)c1=O
inactive: Potency [1] | Potency [2] | Potency [3]

O=C(CCCN1CCN(c2ccccn2)CC1)c1ccc(F)cc1
inactive: Potency [1] | Potency [2] | Potency [3]

C[C@]1(Cn2ccnn2)[C@H](C(=O)O)N2C(=O)C[C@H]2S1(=O)=O
inactive: Potency [1] | Potency [2] | Potency [3]

O=C(O)[C@H](O)[C@@H](O)[C@H](O[C@@H]1O[C@H](CO)[C@H](O)[C@H](O)[C@H]1O)[C@H](O)CO
inactive: Potency [1] | Potency [2] | Potency [3]

Cc1cc(C(C)(C)C)c(O)c(C(C)(C)C)c1
inactive: Potency [1] | Potency [2] | Potency [3]

CCCCC1C(=O)N(c2ccccc2)N(c2ccc(O)cc2)C1=O (centres undefined)
inactive: Potency [1] | Potency [2] | Potency [3]

CN(C)CCOC(c1ccccc1)c1ccccc1
inactive: Potency [1] | Potency [2] | Potency [3]

CN1CCN(C2=Nc3cc(F)ccc3Cc3ccccc32)CC1
inactive: Potency [1] | Potency [2] | Potency [3]

CN(C)CCOC(c1ccccc1)c1ccc(Br)cc1 (centres undefined)
inactive: Potency [1] | Potency [2] | Potency [3]

COc1ccc(CCN(C)CCCC(C#N)(c2cc(OC)c(OC)c(OC)c2)C(C)C)cc1OC (centres undefined)
inactive: Potency [1] | Potency [2] | Potency [3]

CC[C@H](NC(C)C)[C@H](O)c1ccc(O)c2[nH]c(=O)ccc12
inactive: Potency [1] | Potency [2] | Potency [3]

OCC(O)CS (centres undefined)
inactive: Potency [1] | Potency [2] | Potency [3]

NC(=O)c1ncn([C@@H]2O[C@H](CO)[C@@H](O)[C@H]2O)c1N
inactive: Potency [1] | Potency [2] | Potency [3]

C/C=C/c1ccc(O)c(OC)c1
inactive: Potency [1] | Potency [2] | Potency [3]

C[C@@H](O)[C@H](N)C(=O)O
inactive: Potency [1] | Potency [2] | Potency [3]

CCN(CC)CCSC(=O)C(c1ccccc1)c1ccccc1
inactive: Potency [1] | Potency [2] | Potency [3]

C#C[C@]1(OC(C)=O)CC[C@H]2[C@@H]3CCC4=C[C@@H](OC(C)=O)CC[C@@H]4[C@H]3CC[C@@]21C
inactive: Potency [1] | Potency [2] | Potency [3]

O=C1NC2CCCCN2C12CCN(CCCN1c3ccccc3CCc3ccc(Cl)cc31)CC2 (centres undefined)
inactive: Potency [1] | Potency [2] | Potency [3]

CC(NC(CCc1ccccc1)C(=O)O)C(=O)N1C(=O)N(C)CC1C(=O)O (centres undefined)
inactive: Potency [1] | Potency [2] | Potency [3]

CN1CCC(=C2c3ccccc3Sc3ccccc32)CC1
inactive: Potency [1] | Potency [2] | Potency [3]

N=C(N)c1ccc(OCCCOc2ccc(C(=N)N)cc2)cc1
inactive: Potency [1] | Potency [2] | Potency [3]

CC(C)NCC(O)COc1ccc(COCCOC(C)C)cc1 (centres undefined)
inactive: Potency [1] | Potency [2] | Potency [3]

Nc1ccc(C(=O)N2CC3CC(CN(Cc4ccccc4)C3)C2)cc1
inactive: Potency [1] | Potency [2] | Potency [3]

NCC(=O)O
inactive: Potency [1] | Potency [2] | Potency [3]

O=C1OC(c2ccc(O)cc2)(c2ccc(O)cc2)c2ccccc21
inactive: Potency [1] | Potency [2] | Potency [3]

c1ccc2c(c1)CCc1ccccc1N2
inactive: Potency [1] | Potency [2] | Potency [3]

CCCCCCCCCCCCCCC[C@H](O)[C@@H](N)CO
inactive: Potency [1] | Potency [2] | Potency [3]

Cn1c(=O)c2c(ncn2CC2OCCO2)n(C)c1=O
inactive: Potency [1] | Potency [2] | Potency [3]

CC(=O)[C@@]1(O)CC[C@H]2[C@@H]3C[C@H](C)C4=CC(=O)CC[C@]4(C)[C@H]3CC[C@@]21C
inactive: Potency [1] | Potency [2] | Potency [3]

CC1=C(CC(=O)O)c2cc(F)ccc2/C1=C\c1ccc(S(C)(=O)=O)cc1
inactive: Potency [1] | Potency [2] | Potency [3]

CC(=O)N1CCN(c2ccc(O)cc2)CC1
inactive: Potency [1] | Potency [2] | Potency [3]

CCOC(=O)N1CCC(Nc2ccc(Cl)cc2N)CC1
inactive: Potency [1] | Potency [2] | Potency [3]

CN(Cc1ccc(C(C)(C)C)cc1)Cc1cccc2ccccc12
inactive: Potency [1] | Potency [2] | Potency [3]

Cc1c(Cl)cccc1Nc1ccccc1C(=O)O
inactive: Potency [1] | Potency [2] | Potency [3]

C/C(=C(\CCOP(=O)(O)O)SC(=O)c1ccccc1)N(C=O)Cc1cnc(C)nc1N
inactive: activity change, negative = inhibition [1] 1.78% [at 5.82 µM] | activity change, negative = reduced viability [2] 7.22% [at 5.82 µM] | activity change, negative = lower viability [3] -0.415% [at 5.82 µM]

OC(CN1CCC(Cc2ccc(F)cc2)CC1)c1ccc(Cl)cc1 (centres undefined)
inactive: Potency [1] | Potency [2] | Potency [3]

Oc1cc(O)c2c(c1)O[C@H](c1ccc(O)c(O)c1)[C@H](O)C2
inactive: Potency [1] | Potency [2] | Potency [3]

Cn1cc(C(=O)[C@@H]2CCc3nc[nH]c3C2)c2ccccc21
inactive: Potency [1] | Potency [2] | Potency [3]

COc1cc2[nH]c(=O)[nH]c(=O)c2cc1OC
inactive: Potency [1] | Potency [2] | Potency [3]

O=C(O)C1CCC1
inactive: Potency [1] | Potency [2] | Potency [3]

C[C@]12CCC(=O)C=C1CC[C@@H]1[C@@H]2C(=O)C[C@@]2(C)[C@H]1CC[C@]2(O)C(=O)CO
inactive: Potency [1] | Potency [2] | Potency [3]

CN1CCCCC1CCN1c2ccccc2Sc2ccc(S(C)=O)cc21 (centres undefined)
inactive: Potency [1] | Potency [2] | Potency [3]

Nc1ccn(C2CO[C@H](CO)O2)c(=O)n1 (some centres undefined)
inactive: Potency [1] | Potency [2] | Potency [3]

N=C(N)c1ccc2cc(OC(=O)c3ccc(N=C(N)N)cc3)ccc2c1
inactive: Potency [1] | Potency [2] | Potency [3]

C[N+]12CCC(CC1)C(OC(=O)C(O)(c1ccccc1)c1ccccc1)C2 (centres undefined)
inactive: Potency [1] | Potency [2] | Potency [3]

C[C@@H]1CCC[C@H](C)N1CCCC(O)(c1ccccc1)c1ccccn1 (some centres undefined)
inactive: Potency [1] | Potency [2] | Potency [3]

CCc1cccc2c3c([nH]c12)C(CC)(CC(=O)O)OCC3 (centres undefined)
inactive: Potency [1] | Potency [2] | Potency [3]

CCCCC1(COC(=O)CCC(=O)O)C(=O)N(c2ccccc2)N(c2ccccc2)C1=O
inactive: Potency [1] | Potency [2] | Potency [3]

N[C@@H](CSCCCO)C(=O)O
inactive: Potency [1] | Potency [2] | Potency [3]

CSc1ccc(C(=O)c2[nH]c(=O)[nH]c2C)cc1
inactive: Potency [1] | Potency [2] | Potency [3]

CC(=O)Nc1ccc(S(=O)(=O)Nc2ccc([N+](=O)[O-])cc2)cc1
inactive: Potency [1] | Potency [2] | Potency [3]

CC1(C)[C@H](C(=O)O)N2C(=O)C[C@H]2S1(=O)=O
inactive: Potency [1] | Potency [2] | Potency [3]

CN1CC(=O)N2[C@H](c3ccc4c(c3)OCO4)c3[nH]c4ccccc4c3C[C@@H]2C1=O
inactive: Potency [1] | Potency [2] | Potency [3]

Cc1ccc(/C=N/n2c(-c3ccccc3)csc2=S)cc1
inactive: Potency [1] | Potency [2] | Potency [3]

O=C1Cc2cc(Cl)ccc2N1
inactive: Potency [1] | Potency [2] | Potency [3]

O=C1C(c2[nH]c3ccccc3c2O)=Nc2ccccc21
inactive: Potency [1] | Potency [2] | Potency [3]

NC(CSCC(=O)O)C(=O)O (centres undefined)
inactive: Potency [1] | Potency [2] | Potency [3]

Cc1ccc(O)c(-n2nc3ccccc3n2)c1
inactive: Potency [1] | Potency [2] | Potency [3]

O=C1Nc2ccccc2C1(c1ccc(O)cc1)c1ccc(O)cc1
inactive: Potency [1] | Potency [2] | Potency [3]

CC(=O)Oc1ccc(C(c2ccc(OC(C)=O)cc2)c2ccccn2)cc1
inactive: Potency [1] | Potency [2] | Potency [3]

C[N+]1(CC2COC(c3ccccc3)(C3CCCCC3)O2)CCCCC1 (centres undefined)
inactive: Potency [1] | Potency [2] | Potency [3]

Cc1ncc(CSSCc2cnc(C)c(O)c2CO)c(CO)c1O
inactive: Potency [1] | Potency [2] | Potency [3]

CNCCC(Oc1ccccc1OC)c1ccccc1 (centres undefined)
inactive: Potency [1] | Potency [2] | Potency [3]
